The nature of assay [1]: ATG_NRF2_ARE_CIS: Attagene CIS-FACTORIAL HepG2 Assay for human Nuclear Factor Erythroid 2 Related Factor 2 (NFR2) response to Antioxidant Response Elements (ARE) (AID 2282992).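 As to AC50: reporter mRNA level measured by RT-PCR and capillary electrophoresis fluorescence.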 Particulars: HepG2 Attagene ARE/NRF2 reporter, transcription factor activity; actives raise or lower the signal. Put shortly: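 Endogenous transcription factor activity in human liver HepG2 cells is tracked via a cis-element-driven reporter within a multiplexed set. mRNA induction is read by RT-PCR and capillary electrophoresis after 24 h, with DMSO as baseline.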

The nature of assay [2]: ATG_Oct_MLP_CIS: Attagene CIS-FACTORIAL HepG2 Assay for human Octamer-Binding Transcription Factor (Oct) (AID 2282993). The note with it: HepG2 Attagene cis-factorial Oct reporter, mRNA; actives raise or lower the signal. In a few lines:
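HepG2 cells transiently transfected with cis-element-driven reporter transcription units (endogenous TF activity); 24 h compound exposure. Reporter mRNA quantified by RT-PCR, 6-FAM labelling, HpaI digestion and capillary electrophoresis; bidirectional fit versus DMSO baseline.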

The target of assay [3] is Cellular tumor antigen p53 (Homo sapiens) (UniProt P04637). The assay can be described thus: ATG_p53_CIS: Attagene CIS-FACTORIAL HepG2 Assay for human p53 Transcription Factor (AID 2282994). The note with it: HepG2 p53 cis-element reporter, Attagene mRNA; actives raise or lower the signal. Put shortly:
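Steps: transfect HepG2 with multiplexed cis reporter constructs; dose chemicals 24 h; extract RNA, reverse-transcribe, PCR-amplify reporter sequences; FAM-label, HpaI-digest, resolve fragments by CE. Activity fitted both directions relative to DMSO.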

Assay [4] is described as follows: BSK_3C_TissueFactor: BioMAP Diversity Plus: 3C Assay for Tissue Factor Biomarker Activity (AID 2282997). The note with it: BioMAP 3C HUVEC, tissue factor biomarker readout; actives raise or lower the signal. In a few lines: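 In this endothelial system, HUVEC are treated for 24 h and Tissue Factor is assessed by ELISA, normalised to DMSO.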
The nature of assay [5]: BSK_3C_uPAR: BioMAP Diversity Plus: 3C Assay for Urokinase-type plasminogen activator receptor (uPAR) Biomarker Activity (AID 2282998). The note with it: BioMAP 3C HUVEC, uPAR biomarker ELISA; actives raise or lower the signal. In a few lines: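 Primary human umbilical vein endothelial cells, 3C system; surface uPAR measured by ELISA 24 h after dosing. Cytotoxicity via SRB total protein in parallel cultures; bidirectional fit against DMSO.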
Background: In an ELISA, binding on a coated surface is turned into a signal by an enzyme label.

A short description of assay [6]: BSK_3C_VCAM1: BioMAP Diversity Plus: 3C Assay for Vascular cell adhesion molecule 1 (VCAM1) Biomarker Activity (AID 2282999). Particulars: BioMAP 3C HUVEC, VCAM1 ELISA, cytokine-stimulated; actives raise or lower the signal. Put shortly: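 Activity fitted in both directions relative to DMSO, with ELISA measurement of the surface marker on primary HUVEC (3C) at 24 h post-treatment; parallel SRB staining (0.1% SRB, TCA-fixed, 560 nm) flagged overt cytotoxicity.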

A short description of assay [7]: BSK_4H_Eotaxin3: BioMAP Diversity Plus: 4H Assay for Eotaxin 3 Biomarker Activity (AID 2283000).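 Also: CCL26 protein level quantified by ELISA in parallel with SRB cytotoxicity check.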 The note with it: primary human endothelial cells (HUVEC); actives raise or lower the signal. Put shortly: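 ELISA quantitation of CCL26 (Eotaxin-3) protein from chemically dosed human vascular endothelial cells at 24 h; increases and decreases both scored relative to DMSO-treated baseline.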

Read-out in assay [8]: Intercellular Adhesion Molecule 1 (ICAM1), ICAM1 (gene 3383)
The assay can be described thus: BSK_3C_ICAM1: BioMAP Diversity Plus: 3C Assay for Intercellular Adhesion Molecule 1 (ICAM1) Biomarker Activity (AID 2283003). Particulars: primary human endothelial cells (HUVEC); actives raise or lower the signal. Put shortly: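 Chemicals are dosed onto primary human umbilical vein endothelium (3C system). After 24 h, ICAM-1 is measured by ELISA, and responses are fitted bidirectionally relative to DMSO.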

A short description of assay [9]: BSK_3C_Proliferation: Cell Proliferation Assessment in the BioMAP Diversity Plus: 3C Assay (AID 2283006). Particulars: primary human endothelial cells (HUVEC). In a few lines: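 Cells (human umbilical vein endothelial, sub-confluent) receive test chemical; after 48 h they are fixed in 10% trichloroacetic acid, stained with 0.1% SRB and read at 560 nm. Activity is referenced to DMSO, fitting increases and decreases.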

The target in assay [10] is Peroxisome proliferator-activated receptor gamma (Homo sapiens) (UniProt P37231). The assay can be described thus: ATG_PPARg_TRANS: Attagene TRANS-FACTORIAL HepG2 Assay for human Peroxisome Proliferator-activated Receptor-gamma (PPARg) (AID 2283007; active = hit-call score of the fitted dose curve at least 0.9, where 1 is the maximum). In a few lines: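 Multiplexed reporter transcription units in HepG2, 24 h dosing, reporter transcripts quantified by fluorescent RT-PCR and capillary electrophoresis. Increase over DMSO scored.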
Chain of Peroxisome proliferator-activated receptor gamma (Homo sapiens) (P37231 whole entry, looked up): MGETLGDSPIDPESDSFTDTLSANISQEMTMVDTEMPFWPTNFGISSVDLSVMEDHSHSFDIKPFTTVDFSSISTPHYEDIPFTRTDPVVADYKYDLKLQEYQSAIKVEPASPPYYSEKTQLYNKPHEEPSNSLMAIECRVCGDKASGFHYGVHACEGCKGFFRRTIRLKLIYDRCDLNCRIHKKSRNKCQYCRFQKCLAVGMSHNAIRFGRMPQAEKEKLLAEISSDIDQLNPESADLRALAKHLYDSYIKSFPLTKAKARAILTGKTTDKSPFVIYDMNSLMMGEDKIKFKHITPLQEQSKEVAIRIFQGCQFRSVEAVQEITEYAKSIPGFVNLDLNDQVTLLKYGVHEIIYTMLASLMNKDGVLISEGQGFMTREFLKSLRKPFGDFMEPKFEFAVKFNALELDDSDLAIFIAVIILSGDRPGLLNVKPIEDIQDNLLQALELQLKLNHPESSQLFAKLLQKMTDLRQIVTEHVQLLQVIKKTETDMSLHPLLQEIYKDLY

Assay [11] has as its target Nuclear receptor subfamily 1 group I member 2 (Homo sapiens) (UniProt O75469). Kind of assay: ATG_PXR_TRANS: Attagene TRANS-FACTORIAL HepG2 Assay for human Pregnane X Receptor (PXR) (AID 2283008; active = hit-call score of the fitted dose curve at least 0.9, where 1 is the maximum). In a few lines:
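HepG2 transfected (FuGene 6) with GAL4-UAS reporter units + PXR-Gal4 chimera; dosed 24 h. Total RNA → oligo(dT) RT → PCR → 6-FAM primer extension → HpaI cut → CE. Gain-of-signal vs DMSO.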

Assay [12] can be described thus: ATG_NF_kB_CIS: Attagene CIS-FACTORIAL HepG2 Assay for human Nuclear Factor Kappa B (NF-kB) (AID 2282991). Particulars: HepG2 Attagene cis-factorial NF-kB reporter mRNA; actives raise or lower the signal. In a few lines:
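HepG2, transient multi-reporter transfection, cis promoter elements (endogenous TFs). 24 h exposure. Total RNA → RT → PCR → 6-FAM label → HpaI → CE. Gain/loss vs DMSO.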

Assay [13] has as its target human Peroxisome Proliferator-activated Receptor delta (PPARd), PPARD (gene 5467) (UniProt Q03181). Kind of assay: ATG_PPARd_TRANS: Attagene TRANS-FACTORIAL HepG2 Assay for human Peroxisome Proliferator-activated Receptor delta (PPARd) (AID 2283002; active = hit-call score of the fitted dose curve at least 0.9, where 1 is the maximum). Put shortly: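 Cell-based TRANS reporter: HepG2, transient MRTU transfection, 24 h exposure. Readout = reporter mRNA (RT-PCR/CE, 6-FAM). Gain-of-signal fit vs DMSO control.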

The target of assay [14] is human Retinoic Acid Receptor beta (RARb), RARB (gene 5915) (UniProt P10826). Kind of assay: ATG_RARb_TRANS: Attagene TRANS-FACTORIAL HepG2 Assay for human Retinoic Acid Receptor beta (AID 2283004; active = hit-call score of the fitted dose curve at least 0.9, where 1 is the maximum). In a few lines: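 Fluorescent capillary-electrophoresis detection of GAL4-UAS reporter mRNA defines the endpoint, with induction over DMSO-treated wells scored as activity. Transiently transfected human hepatoma HepG2 cells expressing exogenous NR–Gal4 proteins are exposed to test chemicals for 24 h.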
Chain of human Retinoic Acid Receptor beta (RARb), RARB (gene 5915) (P10826 whole entry, looked up, the tested form may be a part): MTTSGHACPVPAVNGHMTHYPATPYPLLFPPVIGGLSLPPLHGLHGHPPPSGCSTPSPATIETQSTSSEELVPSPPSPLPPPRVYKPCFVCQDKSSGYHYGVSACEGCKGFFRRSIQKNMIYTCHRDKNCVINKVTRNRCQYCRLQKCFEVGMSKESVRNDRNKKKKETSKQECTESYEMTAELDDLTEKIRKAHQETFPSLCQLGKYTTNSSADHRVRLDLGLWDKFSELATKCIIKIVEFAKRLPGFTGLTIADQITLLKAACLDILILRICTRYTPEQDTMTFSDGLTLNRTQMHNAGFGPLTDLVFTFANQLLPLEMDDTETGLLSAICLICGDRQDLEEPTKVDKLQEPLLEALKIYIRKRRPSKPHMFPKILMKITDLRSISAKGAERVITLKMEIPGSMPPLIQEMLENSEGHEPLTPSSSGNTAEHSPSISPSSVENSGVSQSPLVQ

Assay [15] deals with Retinoic acid receptor alpha (Homo sapiens) (UniProt P10276). Kind of assay: ATG_RARa_TRANS: Attagene TRANS-FACTORIAL HepG2 Assay for human Retinoic Acid Receptor alpha (RARa) (AID 2283005; active = hit-call score of the fitted dose curve at least 0.9, where 1 is the maximum). In a few lines: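 Reporter transcripts, measured by RT-PCR with fluorescent labeling and capillary electrophoresis after 24 h dosing, reflect activity of an exogenous human RARa–GAL4 fusion in transiently transfected HepG2. Fitted for increase relative to DMSO.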
Chain of Retinoic acid receptor alpha (Homo sapiens) (P10276 whole entry, looked up, the tested form may be a part): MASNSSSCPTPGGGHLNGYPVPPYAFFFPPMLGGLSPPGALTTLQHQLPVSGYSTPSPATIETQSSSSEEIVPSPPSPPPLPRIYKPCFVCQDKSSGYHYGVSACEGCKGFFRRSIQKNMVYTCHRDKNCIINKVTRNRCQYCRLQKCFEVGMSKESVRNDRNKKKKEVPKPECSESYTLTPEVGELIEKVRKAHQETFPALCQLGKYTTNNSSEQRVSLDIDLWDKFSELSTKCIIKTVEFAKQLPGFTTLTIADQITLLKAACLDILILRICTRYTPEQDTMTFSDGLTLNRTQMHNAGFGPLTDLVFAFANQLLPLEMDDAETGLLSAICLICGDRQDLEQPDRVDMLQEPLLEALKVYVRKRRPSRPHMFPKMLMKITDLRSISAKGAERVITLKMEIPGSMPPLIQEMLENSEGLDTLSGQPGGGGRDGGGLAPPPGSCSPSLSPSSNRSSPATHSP

Assay [16] deals with human Retinoic Acid Receptor gamma (RARg), RARG (gene 5916) (UniProt P13631). Kind of assay: ATG_RARg_TRANS: Attagene TRANS-FACTORIAL HepG2 Assay for human Retinoic Acid Receptor gamma (RARg) (AID 2283009; active = hit-call score of the fitted dose curve at least 0.9, where 1 is the maximum). Put shortly:
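TRANS format measured activity of exogenous NR-GAL4 fusion (RARg) in transfected HepG2 liver cells after 24 h dosing. Induced reporter RNA was detected by RT-PCR/capillary electrophoresis fluorescence, analysed in the positive direction against DMSO.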

Assay [17] concerns the target human Peroxisome Proliferator-activated Receptor alpha (PPARa), PPARA (gene 5465) (UniProt Q07869). Kind of assay: ATG_PPARa_TRANS: Attagene TRANS-FACTORIAL HepG2 Assay for human Peroxisome Proliferator-activated Receptor alpha (PPARa) (AID 2283001; active = hit-call score of the fitted dose curve at least 0.9, where 1 is the maximum). In a few lines:
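Reporter transcripts quantified by RT-PCR plus capillary electrophoresis after 24 h treatment, fitted upward relative to DMSO. Cells: human HepG2 transiently carrying multiple GAL4-UAS reporter units driven by NR-Gal4 chimeras.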

In assay [18] the target is human RAR-related Orphan Receptor gamma (RORg), RORC (gene 6097) (UniProt P51449). Kind of assay: ATG_RORg_TRANS: Attagene TRANS-FACTORIAL HepG2 Assay for human RAR-related Orphan Receptor gamma (RORg) (AID 2283011; active = hit-call score of the fitted dose curve at least 0.9, where 1 is the maximum). In a few lines:
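Chimeric RORg-Gal4 transactivation in transfected HepG2; 24 h exposure; RT-PCR/capillary electrophoresis readout of reporter mRNA, DMSO baseline.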

Assay [19] concerns the target human RAR-related Orphan Receptor beta (RORb), RORB (gene 6096) (UniProt Q92753). The assay can be described thus: ATG_RORb_TRANS: Attagene TRANS-FACTORIAL HepG2 Assay for human RAR-related Orphan Receptor beta (RORb) (AID 2283010; active = hit-call score of the fitted dose curve at least 0.9, where 1 is the maximum). Put shortly: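 Transfect HepG2 with multiple GAL4-UAS reporter transcription units; dose chemicals for 24 h; isolate RNA, reverse-transcribe and PCR-amplify reporter sequences; label, digest and resolve fragments by capillary electrophoresis; fit increases relative to DMSO.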

Inconclusive results are not listed. The source made the active and inactive calls. The calls were made as follows, unless noted: active = hit-call score of the fitted dose curve at least 0.9, where 1 is the maximum; inactive = score below 0.9.

Chain of human Peroxisome Proliferator-activated Receptor delta (PPARd), PPARD (gene 5467) (Q03181 whole entry, looked up): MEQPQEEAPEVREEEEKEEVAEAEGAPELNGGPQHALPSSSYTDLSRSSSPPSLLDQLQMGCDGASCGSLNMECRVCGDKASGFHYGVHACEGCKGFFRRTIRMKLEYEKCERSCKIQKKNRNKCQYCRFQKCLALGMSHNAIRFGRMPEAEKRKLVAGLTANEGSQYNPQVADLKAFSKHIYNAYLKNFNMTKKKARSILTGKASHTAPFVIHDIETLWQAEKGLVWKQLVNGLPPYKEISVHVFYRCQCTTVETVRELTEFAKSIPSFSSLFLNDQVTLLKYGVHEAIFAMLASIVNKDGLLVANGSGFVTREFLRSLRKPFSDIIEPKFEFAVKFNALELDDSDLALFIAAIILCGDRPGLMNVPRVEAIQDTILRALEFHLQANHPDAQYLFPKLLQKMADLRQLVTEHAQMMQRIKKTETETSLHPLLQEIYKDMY
Chain of Nuclear receptor subfamily 1 group I member 2 (Homo sapiens) (O75469 whole entry, looked up, the tested form may be a part): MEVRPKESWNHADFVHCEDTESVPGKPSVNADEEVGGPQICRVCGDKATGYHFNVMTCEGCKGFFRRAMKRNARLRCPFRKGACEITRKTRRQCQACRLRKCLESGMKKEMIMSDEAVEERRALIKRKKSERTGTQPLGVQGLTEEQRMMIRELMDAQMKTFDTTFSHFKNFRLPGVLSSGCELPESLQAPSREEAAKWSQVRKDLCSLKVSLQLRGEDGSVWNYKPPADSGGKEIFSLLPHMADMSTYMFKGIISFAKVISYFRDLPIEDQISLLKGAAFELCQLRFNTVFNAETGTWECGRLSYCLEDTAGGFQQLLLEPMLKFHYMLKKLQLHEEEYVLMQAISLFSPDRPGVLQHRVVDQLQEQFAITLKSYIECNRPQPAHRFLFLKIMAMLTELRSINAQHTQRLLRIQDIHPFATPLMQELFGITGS
Chain of human Retinoic Acid Receptor gamma (RARg), RARG (gene 5916) (P13631 whole entry, looked up, the tested form may be a part): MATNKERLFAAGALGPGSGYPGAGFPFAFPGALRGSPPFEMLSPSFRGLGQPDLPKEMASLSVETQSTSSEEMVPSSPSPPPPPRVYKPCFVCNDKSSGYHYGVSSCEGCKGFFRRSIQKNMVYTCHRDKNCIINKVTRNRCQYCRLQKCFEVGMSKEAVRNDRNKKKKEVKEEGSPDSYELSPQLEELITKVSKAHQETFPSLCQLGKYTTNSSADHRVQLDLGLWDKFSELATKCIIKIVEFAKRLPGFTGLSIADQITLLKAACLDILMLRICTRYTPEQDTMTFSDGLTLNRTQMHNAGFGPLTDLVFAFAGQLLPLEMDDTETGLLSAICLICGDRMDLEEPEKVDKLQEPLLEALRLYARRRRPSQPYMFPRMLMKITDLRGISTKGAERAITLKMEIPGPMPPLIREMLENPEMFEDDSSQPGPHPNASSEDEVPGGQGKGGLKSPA
Chain of human Peroxisome Proliferator-activated Receptor alpha (PPARa), PPARA (gene 5465) (Q07869 whole entry, looked up, the tested form may be a part): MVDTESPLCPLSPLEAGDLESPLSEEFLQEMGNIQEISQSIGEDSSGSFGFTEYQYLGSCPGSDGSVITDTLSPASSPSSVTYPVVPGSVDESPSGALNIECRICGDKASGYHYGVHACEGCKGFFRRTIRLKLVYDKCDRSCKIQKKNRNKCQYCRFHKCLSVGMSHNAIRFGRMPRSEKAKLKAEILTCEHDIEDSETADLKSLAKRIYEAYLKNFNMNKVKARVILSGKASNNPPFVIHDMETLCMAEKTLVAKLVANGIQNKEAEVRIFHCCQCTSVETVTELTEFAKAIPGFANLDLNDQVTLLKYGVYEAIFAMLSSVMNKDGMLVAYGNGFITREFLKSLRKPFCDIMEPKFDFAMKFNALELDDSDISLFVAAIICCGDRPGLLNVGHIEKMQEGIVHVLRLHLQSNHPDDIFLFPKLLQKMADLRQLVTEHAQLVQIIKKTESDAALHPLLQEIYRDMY
Chain of human RAR-related Orphan Receptor gamma (RORg), RORC (gene 6097) (P51449 whole entry, looked up, the tested form may be a part): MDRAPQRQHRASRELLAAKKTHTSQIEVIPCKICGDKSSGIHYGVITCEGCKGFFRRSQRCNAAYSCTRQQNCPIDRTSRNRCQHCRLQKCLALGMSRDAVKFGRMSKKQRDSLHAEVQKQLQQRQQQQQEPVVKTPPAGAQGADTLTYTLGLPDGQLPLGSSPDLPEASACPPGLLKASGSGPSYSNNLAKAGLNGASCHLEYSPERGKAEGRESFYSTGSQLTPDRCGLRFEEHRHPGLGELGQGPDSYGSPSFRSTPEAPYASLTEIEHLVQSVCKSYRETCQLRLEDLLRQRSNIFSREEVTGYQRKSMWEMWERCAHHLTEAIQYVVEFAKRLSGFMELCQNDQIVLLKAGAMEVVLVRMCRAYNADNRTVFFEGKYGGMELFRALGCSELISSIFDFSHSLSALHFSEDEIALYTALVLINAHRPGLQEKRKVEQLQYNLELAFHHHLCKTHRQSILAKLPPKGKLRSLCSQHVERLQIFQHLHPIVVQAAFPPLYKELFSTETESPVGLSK
Chain of Cellular tumor antigen p53 (Homo sapiens) (P04637 whole entry, looked up, the tested form may be a part): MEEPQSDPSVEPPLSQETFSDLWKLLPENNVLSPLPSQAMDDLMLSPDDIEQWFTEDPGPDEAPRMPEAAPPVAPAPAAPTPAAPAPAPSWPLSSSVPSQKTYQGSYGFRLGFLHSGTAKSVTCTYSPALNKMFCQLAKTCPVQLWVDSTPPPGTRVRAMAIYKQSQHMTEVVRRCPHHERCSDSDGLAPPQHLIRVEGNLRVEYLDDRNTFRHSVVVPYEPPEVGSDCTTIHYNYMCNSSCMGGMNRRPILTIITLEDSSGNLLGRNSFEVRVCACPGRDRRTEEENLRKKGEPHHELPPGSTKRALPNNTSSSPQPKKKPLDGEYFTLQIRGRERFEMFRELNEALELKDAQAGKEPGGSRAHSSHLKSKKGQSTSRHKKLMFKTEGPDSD
Chain of human RAR-related Orphan Receptor beta (RORb), RORB (gene 6096) (Q92753 whole entry, looked up, the tested form may be a part): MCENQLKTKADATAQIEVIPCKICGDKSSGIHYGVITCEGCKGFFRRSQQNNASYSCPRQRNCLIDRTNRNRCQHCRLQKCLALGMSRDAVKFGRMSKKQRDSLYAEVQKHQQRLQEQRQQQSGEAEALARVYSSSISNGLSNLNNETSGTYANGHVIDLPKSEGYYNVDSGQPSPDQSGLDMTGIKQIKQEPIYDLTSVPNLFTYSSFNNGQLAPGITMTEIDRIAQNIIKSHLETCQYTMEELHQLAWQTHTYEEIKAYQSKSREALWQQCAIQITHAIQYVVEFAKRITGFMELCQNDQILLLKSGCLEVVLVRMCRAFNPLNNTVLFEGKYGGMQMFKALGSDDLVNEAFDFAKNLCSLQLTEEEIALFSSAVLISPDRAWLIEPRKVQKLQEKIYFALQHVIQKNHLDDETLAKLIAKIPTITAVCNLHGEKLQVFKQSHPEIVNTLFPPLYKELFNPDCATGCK

Regarding `O=C(Nc1ccc2c(O)c(N=Nc3ccc(N=Nc4ccc(S(=O)(=O)O)cc4)cc3)c(S(=O)(=O)O)cc2c1)c1ccccc1`, the call in [1], in [2], in [3], in assay [4], in [5] and in assay [6] was inactive. Besides, the outcome in assay [7], in assay [8], in assay [9], in [10] and in assay [11] was inactive.
In the case of `CC1CCC(C(C)C)C(O)C1` (stereo not drawn), the molecule was called inactive in [12], in assay [1], in [13], in assay [14], in assay [15] and in assay [10]. Further, the outcome in assay [11] and in [16] was inactive.
In general, AC50 refers to the midpoint of the concentration-response curve, whichever way the signal moves. As to `C=C[Si]1(C)O[Si](C)(C=C)O[Si](C)(C=C)O[Si](C)(C=C)O1` (stereo not drawn), the AC50 in assay [12] was 19.8 µM (active); in assay [11], 4.48 µM (active). The outcome in [2], in assay [3] and in assay [10] was inactive.
For the molecule `C=CC(=O)OCCCC`, the call in assay [1], in assay [2], in assay [3], in assay [14], in assay [15] and in assay [11] was inactive. Besides, the molecule was called inactive in [16].
`CC(C)=CCCC(C)CC(=O)O` (stereo not drawn): the outcome in [12], in assay [1], in [2], in [17], in assay [13] and in assay [10] was inactive. In addition, in assay [11], the outcome was inactive.
With `O=C1CCCC=CCCCCCCCCCC1`, the result in assay [12], in assay [2], in [3] and in assay [13] was inactive. Further, the half-maximal activity concentration (AC50) in assay [1] was 45.7 µM (active); in [10], 66.8 µM (active); in assay [11], 10.3 µM (active).
With `C[C@@H]1CCN(C(=O)[C@H](CCCN=C(N)N)NS(=O)(=O)c2cccc3c2NC[C@H](C)C3)[C@@H](C(=O)O)C1`, the molecule was called inactive in assay [12], in [2], in [3], in [4], in assay [5] and in assay [6]. For the same molecule, the outcome in assay [7], in assay [8], in assay [14], in [9], in assay [10] and in assay [16] was inactive.
As for `CCN(CC)C(=O)N(CC)CC`, the molecule was classed as inactive in assay [12], in assay [1], in [2], in assay [3], in assay [4] and in assay [5]. The outcome in [6], in assay [7], in [13], in assay [8], in [14] and in assay [15] was inactive. In addition, the result in assay [9], in assay [11] and in assay [16] was inactive.
Regarding `O=c1c(O)c(-c2ccc(O)cc2)oc2cc(O)cc(O)c12`, the result in assay [12], in assay [2], in [3], in assay [17], in assay [13] and in [11] was inactive. Moreover, the outcome in [18] was inactive. Besides, the AC50 is 8.93 µM (active) in assay [1] and 9.39 µM (active) in assay [10].
Regarding `CCOc1ccc(NC(=O)CC(C)O)cc1` (stereo not drawn), the outcome in assay [12], in assay [2], in assay [3], in assay [14], in assay [15] and in assay [10] was inactive. Besides, the molecule was classed as inactive in [18].
As for `CCCOC(=O)c1c(Cl)c(Cl)c(Cl)c(Cl)c1C(=O)OCCC`, the outcome in assay [12], in assay [3] and in assay [13] was inactive. Also, the AC50 in assay [1] is 55.3 µM (active); in assay [2], 148 µM (active).
Regarding `COc1ccc(N)c([N+](=O)[O-])c1`, the result in assay [12], in assay [1], in [2], in assay [3], in assay [13] and in assay [10] was inactive. Also, the outcome in [11] and in assay [19] was inactive.
Consider `C=CC(=O)OCCC#N`, for which the AC50 in [12] was 50.9 µM (active); in [1], 25.9 µM (active); in assay [2], 44.1 µM (active); in assay [10], 6.89 µM (active). Moreover, the molecule was classed as inactive in assay [17], in [13], in assay [14], in assay [15], in [11] and in [16]. Besides, the call in [19] and in [18] was inactive.
Regarding `N#Cc1ccc(CC(=O)c2cccc(C(F)(F)F)c2)cc1`, the outcome in assay [12], in [2], in [3], in assay [17], in assay [13] and in assay [16] was inactive. The AC50 in assay [1] is 13.5 µM (active); in assay [11], 5.99 µM (active).
In the case of `C[C@H]1C[C@@H](O)CC(C)(C)C1`, the call in [12], in [1], in [14], in assay [15], in assay [10] and in assay [11] was inactive. For the same molecule, the molecule was called inactive in assay [16].

Values taken from PubChem BioAssay (EPA / NIEHS).
